Laboratory results reported in PubChem BioAssay AID493185 (National Center for Advancing Translational Sciences (NCATS), 2011).
Activity calls are given as the source filed them. Calls follow the shape of the dose curve; as a rule, active = well fitted activation curve with a large enough effect; inconclusive = small, poorly fitted or top-dose-only effect; inactive = no such curve, though single readings can be large or run the other way.

Assay: Counterscreen for Identifying a Potential Treatment of Ataxia-Telangiectasia: Hit Validation; as to activation: 0% is about no effect
Settings: cell-free AlphaLISA/AlphaScreen artifact counterscreen, PBS only, no cells; series mostly up to 76.9 µM; activation: at the top concentration
How it was run: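 Cell-free AlphaLISA counterscreen: compounds (up to 76.7 uM final) in PBS with detection mix of anti-pKAP1 and anti-KAP1 antibodies on donor/acceptor beads plus lysis buffer, incubated 6 hr at 25C before AlphaScreen read.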
Potency is read from the fitted curve at half-maximal effect.

Row | Structure (SMILES) | activation | Potency
1 | COc1cccc(C2C(C(N)=O)=C(C)Nc3nc(CCCO)nn32)c1 (stereo not given) | 9.02% (inactive) | –
2 | CC1Cc2ccccc2N1C(=O)CSc1nnnn1-c1ccc2c(c1)OCCO2 (stereo not given) | 18.8% (inactive) | –
3 | COc1cccc(/C=N/NC(=O)c2cc3cc([N+](=O)[O-])ccc3s2)c1O | -1.5% (inactive) | –
4 | CCOC(=O)c1c(CSc2ccsc2)n(C)c2cc(Br)c(O)c(CN(C)C)c12 | -23.8% (inactive) | –
5 | O=C(N/N=C/c1cccc2ccccc12)c1cccnc1 | 0% (inactive) | –
6 | COc1ccc(/C=N/Nc2nc(=O)[nH]nc2C)cc1OC | 3.28% (inactive) | –
7 | CCn1c2ccccc2c2c3ncc4cccn4c3ccc21 | – | 41.2 µM (active)
8 | CCc1ccc(C2c3[nH]c4ccccc4c3CCN2C(=O)c2cc[n+]([O-])cc2)cc1 (stereo not given) | 22.6% (inactive) | –
9 | CCC(=O)c1ccc2c(c1)OCCO2 | -15.8% (inactive) | –
10 | Cn1cnc([N+](=O)[O-])c1SCCO | 3.01% (inactive) | –
11 | COC(=O)c1ccc2[nH]c3cccc(/C(=C/c4ccccc4)c4ccccc4)c3c2c1 | 4.92% (inactive) | –
12 | CCN1C/C(=C/c2sccc2C)c2nc3ccccc3c(C(=O)O)c2C1 | 0.769% (inactive) | –
13 | C=C1CCC[C@]2(C)C[C@H]3OC(=O)C(CN4CCCCC4CO)[C@H]3CC12 (stereo not given in full) | -2.46% (inactive) | –
14 | CC(C)(C)C1CCC2(CC1)SCC(=O)N2c1ccccc1 (stereo not given) | -13.1% (inactive) | –
15 | COc1cc(/C=C2\CCOC2=O)cc(OC)c1OC | 17.2% (inactive) | –
16 | N#Cc1c2c(c(-n3cnc4ccccc43)n3c1nc1ccccc13)CCC2 | -10.7% (inactive) | –
17 | CCOC(=O)CNS(=O)(=O)Cc1ccccc1 | 6.77% (inactive) | –
18 | Cc1ccc(NC(=O)Nc2cccnc2)cc1NC(=O)Nc1cccnc1 | -10.5% (inactive) | –
19 | CCCCN(c1nc2ccccc2nc1Cl)S(=O)(=O)c1ccc(C)cc1 | -15.8% (inactive) | –
20 | CCn1c(SCc2cccc(F)c2)nnc1-c1ccncc1 | 6.56% (inactive) | –

Row | Structure (SMILES) | activation | Potency
21 | CCOC(=O)c1[nH]c(COC(=O)c2ccccc2NC(=O)c2ccco2)c(C(=O)OCC)c1C | -6.56% (inactive) | –
22 | Cn1c(=O)[nH]c(=O)c2[nH]c(N(Cc3ccccc3)Cc3ccccc3)nc21 | -27% (inactive) | –
23 | COc1ccc(CNC(=O)CN2C(=O)CSc3ccc(S(=O)(=O)N4CCOCC4)cc32)c(OC)c1 | -11.3% (inactive) | –
24 | COc1ccc(OC)c(C2CC(c3ccccc3)=NN2C(=S)Nc2ccccc2)c1 (stereo not given) | -3.76% (inactive) | –
25 | c1ccc(CSc2nnc(-c3ccco3)n2Cc2ccco2)cc1 | -13.9% (inactive) | –
26 | CC1CC(C)CN(C(=O)COC(=O)c2c[nH]c3ccccc23)C1 (stereo not given) | 5.38% (inactive) | –
27 | COc1ccc(C2c3ccc(O)cc3Oc3ncn(CC(C)C)c(=N)c32)cc1 (stereo not given) | -3.76% (inactive) | –
28 | CC(C)OP(=O)(OC(C)C)C(O)c1ccc(N(C)C)cc1 (stereo not given) | -11.5% (inactive) | –
29 | O=C(/C(=C/c1ccc(Cl)cc1)c1nc2ccccc2[nH]1)c1cccs1 | -3.28% (inactive) | –
30 | O=C(O)c1ccc(C2Nc3ccccc3C(=O)N2Cc2ccccc2)cc1 (stereo not given) | 27.8% (inactive) | –
31 | COc1ccc(C(=O)/C=C/C(=O)N(CC(=O)NC2CCCCC2)Cc2ccccc2)c(O)c1 | 3.76% (inactive) | –
32 | C=CCOC(=O)C1=C[C@H](c2coc3ccccc3c2=O)C[C@H](OCc2ccc(CO)cc2)O1 | -20.8% (inactive) | –
33 | CC(=O)NNC(=O)CN1C(=O)/C(=C/c2ccccc2)SC1=S | -5.26% (inactive) | –
34 | CC(C)C1CC(CCN)(c2ccccc2)CCO1 (stereo not given) | 1.5% (inactive) | –
35 | O=C(CNCc1cccs1)Nc1ccc(OC(F)(F)F)cc1 | 0% (inactive) | –
36 | O=C(NCCCN1CCOCC1)c1ccc2c(c1)N(Cc1cccc(F)c1)C(=O)c1ccccc1S2 | 6.01% (inactive) | –
37 | NCC(=O)c1cccc2ccc[n+]([O-])c12 | -3.01% (inactive) | –
38 | CSc1nc2ccccc2nc1N(C)S(=O)(=O)c1ccc(C)cc1 | 19.5% (inactive) | –
39 | COc1ccc(-c2nn(-c3ccccc3)cc2/C=C/C(=O)O)cc1[N+](=O)[O-] | -4.92% (inactive) | –
40 | CC(C)(C)n1nc2c(c1NC(=O)C1CC(=O)N(c3ccc(Cl)cc3)C1)CS(=O)(=O)C2 (stereo not given) | -0.82% (inactive) | –
